# Records with an inconclusive call do not appear. Entries that show only a call come without a potency. Unmarked numbers belong to inactive results. The source made the active and inactive calls. Calls follow the shape of the dose curve; as a rule, active = well fitted inhibition curve with a large enough effect; inconclusive = small, poorly fitted or top-dose-only effect; inactive = flat fitted curve, though single readings scatter.
# Experiments:
# [1] = qHTS profiling for inhibitors of Plasmodium falciparum proliferation (AID 504749); also: nearly all actives have a fitted effect of over 60% in size; conditions: P. falciparum in erythrocytes, SYBR Green DNA, 72 h
# In short: (§1)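 SYBR Green fluorescence of parasite DNA, read after lysis and overnight dark incubation, measured growth over 72 h in erythrocyte culture at 0.3% parasitemia and 2.5% hematocrit. Data normalised to DMSO and 0.29 uM artemisinin, with plate-drift correction.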
# 3D7 = experiment: as above; conditions: P. falciparum in erythrocytes, SYBR Green DNA, 72 h; series mostly up to 28.7 µM
# In short: as §1
# 7G8 = experiment: as above; conditions: P. falciparum in erythrocytes, SYBR Green DNA, 72 h; series mostly up to 28.7 µM
# In short: as §1
# AA1029 = experiment: as above; conditions: P. falciparum in erythrocytes, SYBR Green DNA, 72 h; series mostly up to 28.7 µM
# In short: as §1
# AS120 = experiment: as above; conditions: P. falciparum in erythrocytes, SYBR Green DNA, 72 h; series mostly up to 28.7 µM
# In short: as §1
# C2A = experiment: as above; conditions: P. falciparum in erythrocytes, SYBR Green DNA, 72 h; series mostly up to 28.7 µM
# In short: as §1
# CP201 = experiment: as above; conditions: P. falciparum in erythrocytes, SYBR Green DNA, 72 h; series mostly up to 28.7 µM
# In short: as §1
# CP211 = experiment: as above; conditions: P. falciparum in erythrocytes, SYBR Green DNA, 72 h; series mostly up to 28.7 µM
# In short: as §1
# CP237 = experiment: as above; conditions: P. falciparum in erythrocytes, SYBR Green DNA, 72 h; series mostly up to 28.7 µM
# In short: as §1
# CP247 = experiment: as above; conditions: P. falciparum in erythrocytes, SYBR Green DNA, 72 h; series mostly up to 28.7 µM
# In short: as §1
# ATS189 = experiment: as above; conditions: P. falciparum in erythrocytes, SYBR Green DNA, 72 h; series mostly up to 28.7 µM
# In short: as §1
# ATS95 = experiment: as above; conditions: P. falciparum in erythrocytes, SYBR Green DNA, 72 h; series mostly up to 28.7 µM
# In short: as §1
# CP185 = experiment: as above; conditions: P. falciparum in erythrocytes, SYBR Green DNA, 72 h; series mostly up to 28.7 µM
# In short: as §1
# CP191 = experiment: as above; conditions: P. falciparum in erythrocytes, SYBR Green DNA, 72 h; series mostly up to 28.7 µM
# In short: as §1
# CP192 = experiment: as above; conditions: P. falciparum in erythrocytes, SYBR Green DNA, 72 h; series mostly up to 28.7 µM
# In short: as §1
# CP194 = experiment: as above; conditions: P. falciparum in erythrocytes, SYBR Green DNA, 72 h; series mostly up to 28.7 µM
# In short: as §1
# CP215 = experiment: as above; conditions: P. falciparum in erythrocytes, SYBR Green DNA, 72 h; series mostly up to 28.7 µM
# In short: as §1
# CP217 = experiment: as above; conditions: P. falciparum in erythrocytes, SYBR Green DNA, 72 h; series mostly up to 28.7 µM
# In short: as §1
# CP238 = experiment: as above; conditions: P. falciparum in erythrocytes, SYBR Green DNA, 72 h; series mostly up to 28.7 µM
# In short: as §1
# CP203 = experiment: as above; conditions: P. falciparum in erythrocytes, SYBR Green DNA, 72 h; series mostly up to 28.7 µM
# In short: as §1
# [2] = at 28.7 µM (top of the series), parasite line A
# [3] = at 28.7 µM (top of the series), parasite line B
# Potency is read from the fitted curve at half-maximal effect.
smiles,measurement,setting,value
CN1[C@@H](CC(=O)c2ccccc2)CCC[C@H]1C[C@H](O)c1ccccc1,"activity, negative = inhibition",[1]; [2],-28.5%
same,Potency,[1]; parasite line B,12.6 µM (active)
same,Potency,3D7,inactive
same,Potency,7G8,8.91 µM (active)
same,Potency,AA1029,11.2 µM (active)
same,Potency,AS120,12.6 µM (active)
same,Potency,C2A,inactive
same,Potency,CP201,inactive
same,Potency,CP211,inactive
same,Potency,CP237,7.94 µM (active)
same,Potency,CP247,inactive
CCCCC[C@H](O)/C=C/[C@@H]1[C@@H](C/C=C\CCCC(=O)O)[C@@H](O)C[C@H]1O,"activity, negative = inhibition",[1]; [2],7.31%
same,"activity, negative = inhibition",[1]; [3],11%
same,Potency,3D7,inactive
same,Potency,AA1029,inactive
same,Potency,AS120,inactive
same,Potency,ATS189,inactive
same,Potency,ATS95,inactive
same,Potency,C2A,inactive
same,Potency,CP185,inactive
same,Potency,CP191,inactive
same,Potency,CP192,inactive
same,Potency,CP194,inactive
same,Potency,CP201,inactive
same,Potency,CP211,inactive
same,Potency,CP215,inactive
same,Potency,CP217,inactive
same,Potency,CP237,inactive
same,Potency,CP238,inactive
same,Potency,CP247,inactive
CN1CCN(c2cc3c(nn2)Oc2ccccc2N3C)CC1,"activity, negative = inhibition",[1]; [2],11.3%
same,"activity, negative = inhibition",[1]; [3],1.64%
same,Potency,3D7,inactive
same,Potency,7G8,inactive
same,Potency,AA1029,inactive
same,Potency,AS120,inactive
same,Potency,ATS189,inactive
same,Potency,ATS95,inactive
same,Potency,C2A,inactive
same,Potency,CP185,inactive
same,Potency,CP191,inactive
same,Potency,CP192,inactive
same,Potency,CP194,inactive
same,Potency,CP201,inactive
same,Potency,CP211,inactive
same,Potency,CP215,inactive
same,Potency,CP217,inactive
same,Potency,CP237,inactive
same,Potency,CP238,inactive
same,Potency,CP247,inactive
Cc1c(Nc2ncccc2C(=O)O)cccc1C(F)(F)F,"activity, negative = inhibition","[1]; at 12.8 µM (top of the series), parasite line A",7.85%
same,"activity, negative = inhibition","[1]; at 12.8 µM (top of the series), parasite line B",-2.62%
same,Potency,3D7,inactive
same,Potency,7G8,inactive
same,Potency,AA1029,inactive
same,Potency,AS120,inactive
same,Potency,ATS189,inactive
same,Potency,ATS95,inactive
same,Potency,C2A,inactive
same,Potency,CP185,inactive
same,Potency,CP191,inactive
same,Potency,CP192,inactive
same,Potency,CP194,inactive
same,Potency,CP201,inactive
same,Potency,CP211,inactive
same,Potency,CP215,inactive
same,Potency,CP217,inactive
same,Potency,CP237,inactive
same,Potency,CP238,inactive
same,Potency,CP247,inactive
C[S+](CC[C@H](N)C(=O)O)C[C@H]1O[C@@H](n2cnc3c(N)ncnc32)[C@H](O)[C@@H]1O (some centres not stated),Potency,3D7,inactive
same,Potency,7G8,inactive
same,Potency,AS120,inactive
same,Potency,C2A,inactive
same,Potency,CP192,inactive
same,Potency,CP194,inactive
same,Potency,CP201,inactive
same,Potency,CP211,inactive
same,Potency,CP215,inactive
same,Potency,CP237,inactive
COc1cc(/C=C/C(=O)N2CCN(CC(=O)N3CCCC3)CC2)cc(OC)c1OC,"activity, negative = inhibition",[1]; [2],1.12%
same,"activity, negative = inhibition",[1]; [3],8.7%
same,Potency,3D7,inactive
same,Potency,7G8,10 µM (active)
same,Potency,AA1029,inactive
same,Potency,ATS189,inactive
same,Potency,ATS95,inactive
same,Potency,C2A,inactive
same,Potency,CP185,inactive
same,Potency,CP191,inactive
same,Potency,CP192,inactive
same,Potency,CP194,inactive
same,Potency,CP201,inactive
same,Potency,CP211,inactive
same,Potency,CP215,inactive
same,Potency,CP217,inactive
same,Potency,CP237,inactive
same,Potency,CP238,inactive
same,Potency,CP247,inactive
Nc1cc(-c2ccncc2)c[nH]c1=O,"activity, negative = inhibition",[1]; [2],17.9%
same,"activity, negative = inhibition",[1]; [3],15.4%
same,Potency,3D7,inactive
same,Potency,AA1029,inactive
same,Potency,AS120,inactive
same,Potency,ATS189,inactive
same,Potency,ATS95,inactive
same,Potency,C2A,inactive
same,Potency,CP185,inactive
same,Potency,CP191,inactive
same,Potency,CP192,inactive
same,Potency,CP194,inactive
same,Potency,CP201,inactive
same,Potency,CP211,inactive
same,Potency,CP215,inactive
same,Potency,CP217,inactive
same,Potency,CP237,inactive
same,Potency,CP238,inactive
same,Potency,CP247,inactive
NC(=O)C(c1ccccc1)(c1ccccc1)[C@@H]1CCN(CCc2ccc3c(c2)CCO3)C1,"activity, negative = inhibition",[1]; [2],-17.4%
same,"activity, negative = inhibition",[1]; [3],-5.16%
same,Potency,3D7,inactive
same,Potency,7G8,11.2 µM (active)
same,Potency,ATS189,inactive
same,Potency,C2A,inactive
same,Potency,CP192,inactive
CN(C)c1ccc(C(=C2C=CC(=[N+](C)C)C=C2)c2ccccc2)cc1,Potency,[1]; parasite line A,11.2 µM (active)
same,Potency,[1]; parasite line B,11.2 µM (active)
same,Potency,3D7,2.24 µM (active)
same,Potency,7G8,11.2 µM (active)
same,Potency,AA1029,8.91 µM (active)
same,Potency,AS120,11.2 µM (active)
same,Potency,ATS189,7.94 µM (active)
same,Potency,C2A,12.6 µM (active)
same,Potency,CP191,7.94 µM (active)
same,Potency,CP192,inactive
same,Potency,CP217,11.2 µM (active)
same,Potency,CP237,8.91 µM (active)
same,Potency,CP247,6.31 µM (active)
Oc1c(Br)cc(Br)c2cccnc12,"activity, negative = inhibition",[1]; [2],-4.99%
same,"activity, negative = inhibition",[1]; [3],-18.5%
same,Potency,3D7,inactive
same,Potency,AA1029,inactive
same,Potency,ATS189,inactive
same,Potency,ATS95,inactive
same,Potency,C2A,inactive
same,Potency,CP185,inactive
same,Potency,CP191,inactive
same,Potency,CP192,inactive
same,Potency,CP194,inactive
same,Potency,CP201,inactive
same,Potency,CP203,inactive
same,Potency,CP211,inactive
same,Potency,CP215,inactive
same,Potency,CP217,inactive
same,Potency,CP237,inactive
same,Potency,CP238,inactive
same,Potency,CP247,inactive
Cc1nc2ccccc2n1Cc1ccc(Cl)cc1,Potency,[1]; parasite line A,12.6 µM (active)
same,Potency,3D7,inactive
same,Potency,ATS95,inactive
same,Potency,C2A,inactive
same,Potency,CP185,inactive
same,Potency,CP192,inactive
same,Potency,CP237,inactive
same,Potency,CP238,inactive
O=c1[nH]c2ccccc2n1CCCN1CCN(C(c2ccccc2)c2ccccc2)CC1,"activity, negative = inhibition",[1]; [2],-13.9%
same,Potency,7G8,7.08 µM (active)
same,Potency,C2A,inactive
same,Potency,CP201,inactive
same,Potency,CP237,8.91 µM (active)
COc1ccc(/C=C/C(=O)Nc2ccccc2C(=O)O)cc1OC,"activity, negative = inhibition",[1]; [2],3.65%
same,"activity, negative = inhibition",[1]; [3],-0.207%
same,Potency,3D7,inactive
same,Potency,AA1029,inactive
same,Potency,AS120,inactive
same,Potency,ATS189,inactive
same,Potency,ATS95,inactive
same,Potency,C2A,inactive
same,Potency,CP185,inactive
same,Potency,CP191,inactive
same,Potency,CP192,inactive
same,Potency,CP194,inactive
same,Potency,CP201,inactive
same,Potency,CP203,inactive
same,Potency,CP211,inactive
same,Potency,CP215,inactive
same,Potency,CP217,inactive
same,Potency,CP237,inactive
same,Potency,CP238,inactive
same,Potency,CP247,inactive
CC(N)C(=O)OC(C)(C)Cc1ccc(Cl)cc1 (configuration not stated),"activity, negative = inhibition",[1]; [2],3.68%
same,"activity, negative = inhibition",[1]; [3],0.818%
same,Potency,3D7,inactive
same,Potency,7G8,10 µM (active)
same,Potency,C2A,inactive
same,Potency,CP191,inactive
same,Potency,CP192,inactive
same,Potency,CP203,12 µM (active)
same,Potency,CP237,4.47 µM (active)
CCOc1ccc2nc(S(N)(=O)=O)sc2c1,"activity, negative = inhibition",[1]; [2],-5.98%
same,Potency,3D7,inactive
same,Potency,7G8,inactive
same,Potency,AA1029,inactive
same,Potency,AS120,inactive
same,Potency,ATS189,inactive
same,Potency,C2A,inactive
same,Potency,CP185,inactive
same,Potency,CP191,inactive
same,Potency,CP192,inactive
same,Potency,CP194,inactive
same,Potency,CP201,inactive
same,Potency,CP215,inactive
same,Potency,CP217,inactive
same,Potency,CP237,inactive
same,Potency,CP238,inactive
same,Potency,CP247,inactive
CC(=O)[C@]1(O)Cc2c(O)c3c(c(O)c2[C@@H](O[C@H]2C[C@H](N)[C@H](O)[C@H](C)O2)C1)C(=O)c1c(O)cccc1C3=O,Potency,[1]; parasite line A,7.08 µM (active)
same,Potency,[1]; parasite line B,12.6 µM (active)
same,Potency,3D7,3.16 µM (active)
same,Potency,7G8,1.12 µM (active)
same,Potency,AA1029,7.08 µM (active)
same,Potency,AS120,7.94 µM (active)
same,Potency,ATS189,10 µM (active)
same,Potency,ATS95,7.08 µM (active)
same,Potency,CP191,6.31 µM (active)
same,Potency,CP192,13.5 µM (active)
same,Potency,CP194,13.5 µM (active)
same,Potency,CP203,9.53 µM (active)
same,Potency,CP211,10.7 µM (active)
same,Potency,CP215,12 µM (active)
same,Potency,CP237,2.51 µM (active)
same,Potency,CP247,5.62 µM (active)

# Source: PubChem BioAssay (NCATS)
